Bioassay records as filed in PubChem.
PKA-R1A act: activators of PKA-R1A holoenzyme, primary screen, biochemical, fluorescence polarization, Cy5-IP20, bovine R1A, mouse PKAc; cAMP-dependent protein kinase type I-alpha regulatory subunit (Bos taurus) + …; PKA-R1A dissociation; scaled: DMSO 0%, 113 µM cGMP 100%; activation, % at 11.4 µM; hit rate 0.083% among 340,000; AID 504707, 2011;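 active = percent activation above the mean of all tested compounds plus 3 SD, cut at about 19% in these data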;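 also: higher means more PKAc released from R1A so a rise in polarization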
Rpn11 block: Rpn11 (PSMD14) deubiquitinase inhibitors, primary screen, biochemical, fluorescence polarization, uHTS; calls only at 20 µM; hit rate 0.59% among 360,000; human 26S proteasome, Ub4-pepOG fluorescence polarization; 20S core pre-blocked with epoxomicin; 26S proteasome non-ATPase regulatory subunit 14 (Homo sapiens), O00487;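 active = inhibition at 20 µM, scaled to each plate's controls, above about 33%, limit read from the data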
Target sequence (O00487 whole entry, looked up): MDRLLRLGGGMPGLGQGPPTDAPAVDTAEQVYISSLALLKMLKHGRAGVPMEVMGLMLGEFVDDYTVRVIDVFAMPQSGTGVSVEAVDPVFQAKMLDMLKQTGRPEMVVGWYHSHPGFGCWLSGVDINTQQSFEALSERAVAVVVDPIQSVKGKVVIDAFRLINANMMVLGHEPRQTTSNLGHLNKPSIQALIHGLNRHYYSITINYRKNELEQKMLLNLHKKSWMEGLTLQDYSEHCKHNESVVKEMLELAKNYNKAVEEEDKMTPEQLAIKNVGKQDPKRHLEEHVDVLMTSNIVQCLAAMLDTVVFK
PKA-R2B activ: activators of PKA-R2B holoenzyme, primary screen, biochemical, fluorescence polarization, Cy5-IP20, human. cAMP-dependent protein kinase catalytic subunit beta (Homo sapiens) + cAMP-dependent …. PKA-R2B holoenzyme dissociation; R2B truncated from residue 108, S112A mutant; 0% DMSO only, 100% 113 µM cGMP. activation, % at 11.4 µM. hit rate 0.079% among 340,000;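 active = activation above a cutoff set at the mean over all compounds plus 3 SD, cut at about 18% in these data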;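 also: higher means more holoenzyme dissociation and a rise in polarization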
Neddylation inh: inhibitors of cullin neddylation, primary screen, biochemical, TR-FRET, uHTS, NAE and Ubc12; inhibition, % at 25 µM; hit rate 0.58% among 360,000; AID 651699, 2012; in the data active = inhibition above about 36%
Rpn11 inh conf: Rpn11 (PSMD14) deubiquitinase inhibitors, confirmation, biochemical, fluorescence polarization, single concentration; shares compounds with Rpn11 block; purified human 26S proteasome, Ub4-pepOG fluorescence polarization; proteasome pretreated with epoxomicin; inhibition, % at 20 µM; hit rate 29% among 1,900; AID 602318, 2012
MMP-2 inh: MMP-2 enzyme inhibition, confirmation, counter-screen for RPN11 inhibitor project, biochemical, fluorescence, single concentration; inhibition, % at 20 µM; shares compounds with Rpn11 block; AID 602330, 2012; hit rate 4% among 1,900; recombinant MMP-2, FRET peptide cleavage fluorescence;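 also: human MMP-2 activated beforehand with APMA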
Thrombin FP: bovine thrombin protease inhibition, confirmation, counter-screen for Rpn11 inhibitor project, biochemical, fluorescence polarization, single concentration. shares compounds with Rpn11 block. bovine thrombin cleavage of Ub4-pepOG. inhibition, % at 20 µM. hit rate 13% among 1,900. AID 602333, 2012;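 active = mean inhibition at least 40% at 20 µM, or signal 3 deviations below plate average, so some actives read negative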;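 also: plate controls were thrombin with DMSO for no effect and buffer wells lacking thrombin for full effect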
An asterisk follows results filed as active; i = inactive; . = no result given; + = active, no number; ! = not active in a repeat. Shown are actives, neighbours in structure and some others; about 1.3% of the full set was active somewhere. Rule as the data show it, unless noted: active = inhibition above about 40%; inactive = the rest.

SMILES	PKA-R1A act	Rpn11 block	PKA-R2B activ	Neddylation inh	Rpn11 inh conf	MMP-2 inh	Thrombin FP
Cc1cccc2c(N=O)c(O)n(CCc3ccccc3)c12	-4.8	i	-4.6	-13.9	.	.	.
COc1ccccc1C1CC(c2cccc(NS(C)(=O)=O)c2)=NN1S(=O)(=O)c1ccccc1 (stereo not drawn)	-10.8	i	-4.8	4.0	.	.	.
CCOC(=O)/C(C#N)=C\C=C1C=CN(C)C=C1	2.0	.	-4.9	-145.0	.	.	.
COc1ccc(-[n+]2c(C)cc(/C=C3\Sc4ccccc4N3C)cc2C)cc1	6.2	+	5.3	-219.4	49.5*	-23.9	-22.5
CN(CC(=O)Nc1ccc(Cl)cc1)C(=O)CCc1nc2sc3c(c2c(=O)[nH]1)CCCC3	0.9	+	5.1	-147.4	72.3*	-30.9	25.7
CCOc1cccc(CN2CCCC(CNC(=O)c3cccc(OC)c3OC)C2)c1 (stereo not drawn)	-7.1	i	5.6	1.3	.	.	.
CCOC(=O)/C=c1\s/c(=C\c2ccc(C(F)(F)F)cc2)c(=O)n1CC(=O)NCc1ccco1	-1.4	+	4.9	26.6	36.1	-28.6	38.2
Cc1cc(C)c(OCCCn2ccnc2)c(C)c1	-3.4	i	-2.0	-0.7	.	.	.
CC(C)NC(=O)C1(C)Cc2c(-c3ccc(N(C)C)cc3)ccnc2O1 (stereo not drawn)	.	i	.	.	.	.	.
O=C(c1ccc2c3c(cccc13)CC2)C1CCCN(Cc2cccnc2)C1 (stereo not drawn)	9.7	+	4.7	35.0	-9.8	1.0	-17.0
COc1ccc(-c2nnc(SCC(=O)NCc3cccs3)n2C(C)C)cc1	-7.8	+	1.2	-0.8	10.1	-10.0	-1.3
N#CCc1cc2ccc3cccc4ccc(c1)c2c34	-9.4	i	-11.8	.	.	.	.
COc1ccc(NS(=O)(=O)c2cc(N=Nc3c(O)[nH]c(=O)[nH]c3=O)ccc2OC)cc1Br	0.7	i	-4.0	-39.8	.	.	.
COc1cc2c(cc1OC)CN(CC(=O)Nc1ccc(S(=O)(=O)N3CCCC3)cc1)CC2	-1.8	i	-3.2	37.3	.	.	.
Cc1cccc(OCc2nnc(SCC(=O)NC3CCCCC3)n2C)c1	5.6	i	6.9	-6.0	.	.	.
COc1ccccc1NC(=O)CSc1nncs1	-1.2	i	-11.2	-3.2	.	.	.
Cc1ccccc1-n1c(SCC(=O)NC2CC2)nc2ccccc2c1=O	-3.5	i	7.3	-9.8	.	.	.
CCCNC(=O)c1ccc2c(c1)nc(C)n2-c1cccc(Cl)c1	-7.2	i	-9.0	0.8	.	.	.
Cc1ccc(CCNC(=O)c2coc3nc4ccccc4nc23)cc1	-1.5	+	-8.2	-21.7	30.3	-29.7	-33.0
COc1ccc(-c2cc(C(=O)Nc3cc(Cl)ccc3O)no2)cc1	0.0	+	-10.7	5.0	11.9	-7.4	-5.1
Clc1cccc(Sc2ccc(-c3ccccn3)s2)c1	7.0	+	-1.1	-6.4	-11.5	-4.2	-15.5
COc1ccc(N2C(=O)CCC(C(=O)Nc3cccc(C)n3)C2c2ccc(OC)c(OC)c2)cc1 (stereo not drawn)	-10.3	+	-0.8	2.0	-11.4	-36.2	-7.6
C=CCNC(=O)c1cccc2c1C(=O)c1ccc(N3CCOCC3)cc1S2(=O)=O	-2.0	+	-1.0	-49.5	29.8	-20.7	12.8
O=C(CSc1ccccc1F)NC(=O)c1ccccc1Br	-2.7	i	-13.1	-9.5	.	.	.
Cc1cccc(/C=C\c2nc3ccccc3c(=O)[nH]2)c1	-4.1	i	-13.9	.	.	.	.
